Experimental data as given in PubChem BioAssay AID651610 (Broad Institute, 2012).
Among all 360,000 compounds or so, about 3,900 (1.1%) were called active. The full list was thinned out, with actives kept by preference. A number with no mark means an inactive call.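 How the source made its calls: active means mean replicate inhibition score of at least 50 and every replicate individually at or above 50; inconclusive means only one of the two criteria met; inactive means mean below 50 and not all replicates reaching 50.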

assay: blockers of JRFL envelope-mediated fusion – HeLa-JRFL effector, CEM21 target cells, luciferase, primary screen (AID 651610); settings: HeLa-JRFL Env/CEM21 cell fusion, active compounds read high; at 16.7 µM unless noted;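 further: 0% = plate neutral controls and 100% = maraviroc near 300 nM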

| Compound | inhibition |
| --- | --- |
| C[C@H]1CN([C@@H](C)CO)C(=O)c2cc(Br)cnc2O[C@@H]1CN(C)S(=O)(=O)c1ccc(F)cc1 | 48% |
| O=C(NCC[C@H]1CC[C@@H](NC(=O)C2CCCCC2)[C@@H](CO)O1)c1ccc(F)cc1 | -1.25% |
| C[C@@H]1CN([C@@H](C)CO)C(=O)c2cc(NC(=O)Nc3cccc4ccccc34)ccc2O[C@@H]1CN(C)C(=O)Nc1cccc2ccccc12 | 7.37% |
| C[C@@H]1CN([C@@H](C)CO)C(=O)c2cc(NC(=O)c3ccncc3)ccc2O[C@@H]1CN(C)Cc1ccncc1 | 85.6% (active) |
| CCC(=O)N(C)C[C@@H]1Oc2ncc(C3=CCCC3)cc2C(=O)N([C@H](C)CO)C[C@@H]1C | 0.169% |
| CO[C@H]1CN(C)C(=O)c2ccc(NC(=O)C3CC3)cc2OC[C@@H](C)N(C(=O)c2ccccn2)C[C@@H]1C | 3.53% |
| COc1cccc(NC(=O)N[C@@H]2CC[C@H](CC(=O)Nc3ccccc3)O[C@@H]2CO)c1 | -24.4% |
| C[C@@H]1CN([C@@H](C)CO)C(=O)c2cc(NS(=O)(=O)c3cn(C)cn3)ccc2O[C@@H](C)CCCCO[C@H]1CN(C)S(=O)(=O)c1cn(C)cn1 | 2.07% |
| C[C@@H]1CCCCO[C@@H](CN(C)Cc2ccncc2)[C@H](C)CN([C@@H](C)CO)C(=O)c2cc(NS(=O)(=O)c3ccccc3)ccc2O1 | 18.8% |
| C/C=C/c1cnc2c(c1)C(=O)N([C@H](C)CO)C[C@H](C)[C@@H](CN(C)C(=O)Nc1ccc(C(F)(F)F)cc1)O2 | 0.996% |
| C[C@H](CO)N1C[C@H](C)[C@@H](CN(C)Cc2ccc(C(=O)Nc3ccccc3N)cc2)Oc2c(NC(=O)c3ccc(-c4nccs4)cc3)cccc2C1=O | -33.5% |
| Cn1c(-c2sccc2OCc2cccc(C(F)(F)F)c2)n[nH]c1=S | 63.4% [at 12.3 µM] (active) |
| COCC(=O)Nc1ccc2c(c1)C(=O)N(C)[C@H]1CC[C@H](CC(=O)Nc3ccccc3)O[C@H]1CO2 | 12.1% |
| O=C(C[C@@H]1C[C@@H]2c3cc(NS(=O)(=O)c4ccc(F)cc4)ccc3O[C@@H]2[C@H](CO)O1)NCc1ccccc1F | 90.3% (active) |
| Cc1noc(C)c1S(=O)(=O)N(C)C[C@@H]1OCCCC[C@@H](C)Oc2ccc(NC(=O)c3ccccc3)cc2C(=O)N([C@H](C)CO)C[C@H]1C | -129% |
| CCCN(C)C[C@@H]1Oc2cc(-c3cccc(C#N)c3)ccc2S(=O)(=O)N([C@@H](C)CO)C[C@@H]1C | 1.91% |
| COc1cccc(-c2cnc3c(c2)C(=O)N([C@H](C)CO)C[C@H](C)[C@H](CN(C)C(=O)NC(C)C)O3)c1 | 7.31% |
| CN(C)c1nc(-c2cccnc2)nc(-c2ccc(Cl)cc2)c1C#N | -27.7% [at 12.3 µM] |
| COc1ccccc1-c1ccc2c(c1)O[C@@H](CN(C)C(=O)Nc1ccccc1)[C@H](C)CN([C@@H](C)CO)S2(=O)=O | -37.6% |
| C[C@@H]1CN([C@H](C)CO)C(=O)c2cc(C3=CCCC3)cnc2O[C@@H]1CN(C)C(=O)Nc1ccc(F)cc1 | 4.49% |
| O=C(C[C@H]1C[C@@H]2c3cc(NS(=O)(=O)c4ccc(F)cc4)ccc3O[C@@H]2[C@@H](CO)O1)NCc1cccc(F)c1 | 10.7% |
| C[C@@H]1CCCCO[C@@H](CN(C)S(=O)(=O)c2ccc(F)cc2)[C@@H](C)CN([C@@H](C)CO)C(=O)c2cc(NC(=O)Nc3ccc4c(c3)OCO4)ccc2O1 | -5.81% |
| COc1ccccc1S(=O)(=O)Nc1ccc2c(c1)C(=O)N(C)C[C@@H](OC)[C@@H](C)CN[C@@H](C)CO2 | 61.2% (active) |

| Compound | inhibition |
| --- | --- |
| C[C@H](CO)N1C[C@H](C)[C@@H](CN(C)S(=O)(=O)c2cccc(F)c2)OCc2ccccc2-c2c(n(C)c3ccccc23)C1=O | 56% (active) |
| O=C(NCc1ccccn1)[C@@H]1[C@@H](CO)[C@@H]2Cn3c(ccc(/C=C/c4ccccc4)c3=O)[C@H]1N2CC1CC1 | -8.79% |
| N#C[C@H]1[C@@H](c2ccc(C3=CCCCC3)cc2)[C@@H](CO)N1C(=O)NC1CCCCC1 | 0.133% |
| COc1ccc(C#Cc2cnc3c(c2)C(=O)N([C@H](C)CO)C[C@@H](C)[C@@H](CN(C)C(=O)CN(C)C)O3)cc1 | -3.11% |
| CNC(=O)C[C@@H]1CC[C@H]2[C@@H](COc3ccc(NC(=O)NCc4ccccc4)cc3C(=O)N2C)O1 | -0.208% |
| CC(C)NC(=O)N(C)C[C@@H]1Oc2ncc(C#Cc3ccncc3)cc2C(=O)N([C@@H](C)CO)C[C@@H]1C | -8.31% |
| COc1ccc(NC(=O)Nc2ccc3c(c2)C(=O)N([C@@H](C)CO)C[C@H](C)[C@H](CN(C)Cc2ccc(C(F)(F)F)cc2)OCCCC[C@H](C)O3)cc1 | 55.7% (active) |
| COc1cccc(S(=O)(=O)N[C@H]2CC[C@@H](CCN)O[C@H]2CO)c1 | -38.7% |
| CO[C@@H]1CN(C)C(=O)c2ccc(NC(=O)c3ccc(F)cc3)cc2OC[C@H](C)N(C)C[C@H]1C | 9.99% |
| C[C@H](CO)N1C[C@H](C)[C@@H](CN(C)C(=O)Nc2ccc(F)cc2)OCCCC[C@H](C)Oc2ccc(NC(=O)c3ccncc3)cc2C1=O | -27.7% |
| CCCNC(=O)C[C@@H]1CC[C@H]2[C@H](COc3ccc(NC(=O)CCC)cc3C(=O)N2C)O1 | -1.97% |
| COc1ccc(NC(=O)N(C)C[C@@H]2OCCCC[C@@H](C)Oc3ccc(N(C)C)cc3C(=O)N([C@H](C)CO)C[C@@H]2C)cc1 | 7.61% |
| C[C@@H]1CCCCO[C@@H](CN(C)Cc2ccc(C(=O)O)cc2)[C@@H](C)CN([C@@H](C)CO)C(=O)c2cc(NC(=O)Nc3ccc(C(F)(F)F)cc3)ccc2O1 | -4.94% |
| COc1ccc(NC(=O)N(C)C[C@@H]2Oc3ccc(NC(=O)Cc4cn(C)c5ccccc45)cc3CC(=O)N([C@@H](C)CO)C[C@H]2C)cc1 | -18.3% |
| C[C@@H]1CCCCO[C@@H](CN(C)S(=O)(=O)c2ccc(F)cc2)[C@@H](C)CN([C@@H](C)CO)C(=O)c2cc(NC(=O)Nc3ccc(F)cc3)ccc2O1 | -9.74% |
| COc1ccc2c3c([nH]c2c1)[C@@H](CO)N(C(=O)Nc1cccc(F)c1)CC31CCN(S(=O)(=O)c2ccccc2)CC1 | 80.9% (active) |
| C[C@@H]1CCCCO[C@@H](CN(C)CC2CCCCC2)[C@H](C)CN([C@H](C)CO)C(=O)c2cc(NC(=O)C3CCCCC3)ccc2O1 | 68.4% (active) |
| COc1ccc(NC(=O)N(C)C[C@H]2Oc3ccc(NC(=O)NC(C)C)cc3CC(=O)N([C@H](C)CO)C[C@H]2C)cc1 | 2.47% |
| CNC[C@@H]1Oc2c(NC(=O)Nc3ccc(OC)cc3)cccc2C(=O)N([C@@H](C)CO)C[C@@H]1C | 5.18% |
| Cc1ccc(S(=O)(=O)Nc2ccc3c(c2)CC(=O)N([C@H](C)CO)C[C@@H](C)[C@H](CN(C)Cc2ccc(C(F)(F)F)cc2)O3)cc1 | 8.6% |
| CN1CCN(C(=O)C[C@H]2CC[C@@H](NC(=O)c3ccc4c(c3)OCO4)[C@H](CO)O2)CC1 | -2.25% |
| C[C@H]1CCCCO[C@H](CN(C)C(=O)NC2CCCCC2)[C@@H](C)CN([C@@H](C)CO)C(=O)c2cc(NC(=O)Nc3ccc4c(c3)OCO4)ccc2O1 | 62.7% (active) |
| C[C@@H]1CN([C@H](C)CO)C(=O)c2ccccc2-c2ccccc2CO[C@H]1CN(C)C(=O)CCC(F)(F)F | -2.05% |
